Experimental data reported in PubChem BioAssay AID588342 (National Center for Advancing Translational Sciences (NCATS), 2011).
The campaign covered roughly 360,000 compounds. About 25,000 (6.9%) were called active. Not shown: some 9% with an inconclusive outcome. What follows is part of a selection rich in actives, with near analogues and random picks from the rest. A call without a number means that no potency is given here. A number with no mark means an inactive call. Calls come from the whole dose curve; as a rule, active = well fitted inhibition curve with a large enough effect; inconclusive = small, poorly fitted or top-dose-only effect; inactive = flat fitted curve, though single readings scatter.
Note: nearly all actives have a fitted effect of over 55% in size.

These compounds were tested against Luciferin 4-monooxygenase (Photinus pyralis) (UniProt P08659) (assay: qHTS profiling assay for firefly luciferase inhibitor/activator using purifed enzyme and Km concentrations of substrates (counterscreen for miR-21 project)). Settings: purified FLuc, luminescence inhibition; series mostly up to 57.5 µM.
Sequence of Luciferin 4-monooxygenase (Photinus pyralis) (P08659 whole entry, looked up): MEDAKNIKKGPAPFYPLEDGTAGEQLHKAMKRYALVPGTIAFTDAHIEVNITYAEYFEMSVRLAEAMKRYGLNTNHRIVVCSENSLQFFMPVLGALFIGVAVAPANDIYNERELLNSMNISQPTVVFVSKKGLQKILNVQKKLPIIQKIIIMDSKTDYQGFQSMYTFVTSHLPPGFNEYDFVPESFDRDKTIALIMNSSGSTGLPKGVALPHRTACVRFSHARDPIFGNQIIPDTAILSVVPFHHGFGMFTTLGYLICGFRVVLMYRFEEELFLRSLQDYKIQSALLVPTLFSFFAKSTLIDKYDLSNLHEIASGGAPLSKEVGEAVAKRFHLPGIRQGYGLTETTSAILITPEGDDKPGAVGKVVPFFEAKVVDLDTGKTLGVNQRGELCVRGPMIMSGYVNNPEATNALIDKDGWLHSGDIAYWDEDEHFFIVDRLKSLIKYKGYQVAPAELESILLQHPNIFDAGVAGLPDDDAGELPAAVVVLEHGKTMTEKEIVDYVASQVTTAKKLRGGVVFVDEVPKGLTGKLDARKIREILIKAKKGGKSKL
Excerpt: MLPCN Grant: 1 R21 NS059478-01 (miR-21 grant) Assay Provider: NCGC NCGC Assay Overview: Firefly (Photinus pyralis) luciferase is one of the most commonly used transcriptional reporters for a number of reasons. It is considered one of the more dynamically responsive reporters -that is, responsive to changes in reporter transcription - as it requires no post-translational modifications and is enzymatically active directly after protein synthesis (Wood, 1998). Additionally, the half-life of the luciferase protein is short relative to other reporter-gene products (Wood, 1995). Whereas reporters with long half-lives potentially allow for increased signal due to accumulation of reporter-gene product, once accumulated in the cell, dynamic changes in reporter-gene expression may be difficult to detect(Fan and Wood, 2007; Almond et al., 2004). It has been shown that wild-type P. pyralis luciferase has a half-life of approximately […] hours in mammalian cells (Thompson et al., 1991). Firefly luciferase reporter-gene assays are also generally considered one of the most sensitive assay types (Wood, 1995; Wood, 1998). Although light produced in a bioluminescence reaction is of lower intensity than that produced during fluorescence emission, this is offset by little to no background light inherent to luminescent assays. Thus the luciferase reporter can be expressed at much lower levels than fluorescent proteins while still providing robust signal. # However, it was initially observed, in 1991, by Thompson et al., that compounds that resemble the substrates of firefly luciferase (FLuc) can act as competitive inhibitors of the enzyme, and that these compounds, upon interaction with luciferase in the cell, can actually stabilize the protein and increase its half-life. Accumulated intracellular FLuc protein can be measured as an increase in luminescence signal, upon addition of detection reagents (which contain high concentrations of FLuc substrates) commonly used in high-throughput screening. In cell-based reporter gene assays that use FLuc as the reporter gene to quantitate the potential influence of a given compound against the target biology, this apparent increase in luminescence can mistakenly be interpreted as identification of a compound that is active against the target of interest. This is the case for the miR-21 FLuc reporter gene assay used to identify inhibitors of the miR-21 pathway (PubChem AID 2289) - compounds of interest will inhibit miR-21 biogenesis/expression or activity, and are identified by causing an increase in luminescence, due to increased FLuc translation. However, FLuc inhibitory compounds that stabilize the FLuc protein will give an identical read-out, making it difficult to distinguish compounds that are active against the target from those active against FLuc. Previous profiling work to determine the prevalence of compounds that affect FLuc enzymatic activity (PubChem AID 411) identified that ~3% of the MLSMR library (then at ~72K) inhibited FLuc. […] Since the MLSMR had grown to ~350K compounds, and since it was expected that a significant percentage of compounds found active in the miR-21 FLuc assay would be FLuc inhibitors, the library was screened for activity against FLuc using a biochemical assay of purified FLuc and KM concentrations of FLuc substrates (D-luciferin and ATP).
NCGC Assay Protocol Summary: Reagents: 50mM Tris acetate, pH 7.5; 10mM Mg acetate; 10uM D-luciferin (Sigma #L9504); 10uM ATP; 0.01% Tween-20; 0.05% BSA; 10nM P. pyralis luciferase (Sigma #L9506) Control compounds used were two known firefly luciferase inhibitors (compounds (2) and (5) in Auld et al., 2010), and DMSO. […]
With `CCOc1ccc(-c2nonc2NC(=O)c2oc3ccc(C)cc3c2C)cc1OCC` the Potency was “inactive”. For `O=C(NC1CCCC1)c1cc(-c2ccccc2)on1`, the Potency was 5.36 µM (active). With `COc1cccc(-n2ccn(CC(=O)NCc3ccc(C)cc3)c(=O)c2=O)c1` the Potency was “inactive”. For `CCOC(=O)[C@H]1[C@H]2COc3cc(OC)ccc3[C@@H]2N2C(=O)N(c3ccc(Br)cc3)C(=O)[C@@]12C`, the Potency was “inactive”. With `Cc1ccc(C)c(N2CCN(C(=O)CCc3c(C)nc4c(c3C)c(=O)n(C)c(=O)n4C)CC2)c1` the Potency was “inactive”. In the case of `COc1ccc(Cl)cc1C(=O)NNC(=S)NC1CCCC1`, the Potency is reported as “inactive”. For `CCc1nn(CC(=O)Nc2cc(C)cc(C)c2)c(=O)c2cc3sccc3n12`, the Potency was “inactive”. For `O=c1onc(-c2cccs2)n1Cc1ccccc1`, the Potency was “inactive”. In the case of `CC(=O)Nc1ccc(SC[C@H](Cc2ccccc2)N2CC[C@@H](C)CCC2=O)cc1`, the Potency is reported as “inactive”. For `Cc1ccc(S(=O)(=O)N2CCCc3cc(NS(=O)(=O)c4cc(C)ccc4C)ccc32)cc1`, the Potency was “inactive”. `Cc1cccc(Cc2c(C)nc3nc(SCc4ccccc4Cl)nn3c2C)c1` was tested, and the Potency was “inactive”. `COc1ccc(-n2nnc(-c3nsc(NC(=O)c4ccc(C)c(C)c4)n3)c2C)cc1Cl` was tested, and the Potency was “inactive”. `O=C(NNC(=O)c1ccc(-n2cncn2)c([N+](=O)[O-])c1)c1ccccc1` was tested, and the Potency was “inactive”. With `CC(=O)N1CCCc2cc(S(=O)(=O)Nc3ccc(Cl)cc3F)ccc21` the Potency was “inactive”. With `CCOC(=O)c1[nH]c(C)c(CCC(=O)N2CCN(c3ccccc3)CC2)c1C` the Potency was “inactive”. With `Cc1ccc(C)c(OCc2cc(C(=O)N3CCN(c4cnccn4)CC3)no2)c1` the Potency was “inactive”. `CCOc1ccc(NC(=O)CCc2c(C)nn(-c3ccc(N4CCCC4)nn3)c2C)cc1` was tested, and the Potency was “inactive”. With `O=C(Nc1ccccc1)c1ccc2c(c1)OCO2` the Potency was 12 µM (active). `CCC(=O)c1cc(F)ccc1OCC(=O)Nc1ccc2c(c1)OCCO2` was tested, and the Potency was “inactive”. For `O=C(NNC(=S)NC1CC2CCC1C2)c1ccc(Cl)cc1` (stereo unspecified), the Potency was “inactive”. For `COc1ccc(-n2ncc3c(N4CCCc5ccccc54)ncnc32)cc1`, the Potency was 1.35 µM (active). With `COc1ccc(S(=O)(=O)N2CCN(CC(=O)NCC3(N4CCOCC4)CCCCC3)CC2)cc1` the Potency was “inactive”. For `O=C(NCCc1ccc(C(F)(F)F)cc1)c1ccc2c(c1)OCO2`, the Potency was “inactive”. `COc1ccc(NC(=O)CCNC(=O)Cn2cnc3sc4c(c3c2=O)CCCC4)cc1OC` was tested, and the Potency was “inactive”. In the case of `COc1ccc(C(=O)NC(=S)NC2CCCCC2)cc1`, the Potency is reported as 15.1 µM (active). In the case of `Cc1ccc(C(=O)OCC(=O)NCc2ccc3c(c2)OCO3)s1`, the Potency is reported as “inactive”. In the case of `Cc1cc(=O)[nH]c(SCC(=O)Nc2ccc(Br)cc2)n1`, the Potency is reported as “inactive”. For `O=C1c2cccnc2C(Nc2ccc(S(=O)(=O)N3CCCCCC3)cc2)N1Cc1ccccc1` (stereo unspecified), the Potency was “inactive”. In the case of `CN1OC(COC(=O)c2ccc(Cl)cc2)CC1c1ccccc1` (stereo unspecified), the Potency is reported as 19 µM (active). In the case of `COC(=O)c1ccccc1NC(=O)c1ccc(COc2ccccc2Cl)o1`, the Potency is reported as “inactive”. With `Cc1ccc(OCCCC(=O)Nc2ccc(N3CCOCC3)cc2)cc1` the Potency was “inactive”. `CCc1cc2c(cc(C(=O)OC)n2Cc2nc(-c3ccc(C)cc3)oc2C)s1` was tested, and the Potency was “inactive”. In the case of `CN1CCN(C(=O)C(=O)c2cn(CC(=O)N3CCCC3)c3ccccc23)CC1`, the Potency is reported as “inactive”. With `CC(C)c1ccc(OCC(O)CN2CCN(c3ccccn3)CC2)cc1` (stereo unspecified) the Potency was “inactive”. For `O=C(CCc1ccccc1)Nc1ncc([N+](=O)[O-])s1`, the Potency was 15.1 µM (active). With `CCOc1cccc2cc(-c3cn4c(n3)sc3cc(C)ccc34)c(=O)oc12` the Potency was 0.426 µM (active). `O=C(Cc1ccccc1)NCC1OCCc2ccccc21` (stereo unspecified) was tested, and the Potency was “inactive”. For `CNC(=O)C1CC(=O)N(c2ccc(OCC(=O)Nc3ccccc3C)cc2)C1` (stereo unspecified), the Potency was “inactive”. For `CC(=O)NS(=O)(=O)c1ccc(NC(=O)/C=C/c2ccccc2Cl)cc1`, the Potency was 12 µM (active). In the case of `CCOC(=O)c1ccc(NC(=S)N2CCCC2)cc1`, the Potency is reported as “inactive”. With `CCOc1ccc(C(=O)N2CCN(CCc3ccccn3)CC2)cc1` the Potency was “inactive”. With `O=C(N/N=C/c1cccnc1)c1ccc(NC(=O)c2ccc(F)cc2)cc1` the Potency was “inactive”. In the case of `O=C(c1cccc(S(=O)(=O)Nc2ccccc2Cl)c1)N1CCN(C(=O)c2ccco2)CC1`, the Potency is reported as “inactive”. In the case of `CCC1CCC2(CC1)NC(=O)N(CC(=O)Nc1ccc(OC)cc1)C2=O` (stereo unspecified), the Potency is reported as “inactive”. `CCCN(CCC)S(=O)(=O)c1ccc(C(=O)Nc2sc3c(c2C(=O)OC)CCN(CC)C3)cc1` was tested, and the Potency was “inactive”. In the case of `O=C(NCCc1ccc(F)cc1)c1ccc(S(=O)(=O)N2CCCCC2)cc1`, the Potency is reported as “inactive”. With `CC(=O)Cn1cnc2c(cnn2-c2ccccc2)c1=O` the Potency was “inactive”. With `Cc1cccc(/C(N)=N/OC(=O)c2ccccc2Cl)c1` the Potency was 0.757 µM (active). For `CC1=C(C(=O)OCc2ccc(C)cc2)C(c2c(Cl)cccc2Cl)CC(=O)N1` (stereo unspecified), the Potency was “inactive”. With `CCCCN(CC)CCCNC(=O)c1nn(C)c2c1CSc1ccccc1-2` the Potency was “inactive”. In the case of `COc1cccc(C(=O)NC2(C(F)(F)F)C(=O)Nc3c2c(=O)[nH]c(=O)n3-c2ccc(C)cc2)c1` (stereo unspecified), the Potency is reported as “inactive”. With `Cc1csc(NC(=O)CSc2nc(=O)cc(N)n2-c2ccc(F)cc2)n1` the Potency was “inactive”. In the case of `COc1ccc(NS(=O)(=O)c2cc(NC(=O)COc3ccccc3F)ccc2OC)cc1`, the Potency is reported as “inactive”. With `CCn1c(SCC(=O)N/N=C/C=C/c2ccccc2[N+](=O)[O-])nnc1-c1ccccc1` the Potency was “inactive”. For `CCOC(=O)CSC1=Nc2ccccc2C2=NC(CCC(=O)NCc3ccc(F)cc3)C(=O)N12` (stereo unspecified), the Potency was “inactive”. In the case of `O=C(CSc1nnc(-c2ccc(NS(=O)(=O)c3ccccc3)cc2)o1)NCC1CCCO1` (stereo unspecified), the Potency is reported as “inactive”.
